Screens deposited in PubChem BioAssay by several laboratories.
TRPM1 prom inh: MITF TRPM1 promoter inhibition in SK-MEL-5 cells; inhibition, % at 12.5 µM; AID 488899; 0.83% of 330,000 active; SK-MEL-5 TRPM1 promoter luciferase, 24 h;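 active = mean inhibition across replicates of 60% or more, whatever share of single replicates reaches that level; inconclusive = some that reach 60%, reason not given; inactive = mean inhibition across replicates below 60%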
697 NFkB inh: lowers PMA/ionomycin-induced NF-kB signal in 697 B cells; AID 435022; 0.33% of 330,000 active; inhibition, % at 4 µM; 697 B-cell NF-kB luciferase reporter, 16 h; in the data active = inhibition above about 35%
LMP1 NFkB inh: inhibitors of Epstein-Barr LMP1-induced NF-kappaB reporter. LMP1-induced NF-kappaB luciferase reporter cells, luminescence. inhibition, % at 12.5 µM. 0.69% of 350,000 active. AID 504558; in the data active = inhibition above about 41%; inconclusive = no clear call, values can overlap the other calls
Shn3 inh set2: Schnurri-3 reporter inhibition in Clone20 osteoblasts. inhibition, % at 12.5 µM. 0.52% of 360,000 active. AID 588674. Clone20 osteoblast Shn3 3'UTR firefly luciferase, 24 h;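 active = mean inhibition of at least 75% with every replicate also reaching 75%; inconclusive = mean inhibition at least 75% but some replicate below; inactive = mean inhibition below 75%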
Jurkat NFkB inh: inhibitors of the PMA/ionomycin-induced NF-kB reporter in Jurkat cells | PMA/ionomycin-induced NF-kB luciferase reporter, luminescence | inhibition, % at 4 µM | 0.53% of 330,000 active | AID 435003; in the data active = inhibition above about 50%
Gli-Sufu antag: Gli-Sufu pathway antagonism | Sufu-KO-LIGHT fibroblasts, Gli luciferase reporter luminescence | inhibition, % at 5 µM | 0.74% of 340,000 active | AID 588413;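 active = inhibition above about 55%, limit read from the data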
Jurkat NFkB conf: inhibitors of the PMA/ionomycin-induced NF-kB reporter in Jurkat cells, retest | shares compounds with Jurkat NFkB inh | Jurkat NF-kB luciferase, 16 h | inhibition, % at 4 µM | 27% of 2,700 active;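 active = inhibition reaching about 45% at 4 µM in either replicate, limit read from the data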
697 NFkB conf: inhibitors of the PMA/ionomycin-induced NF-kB reporter in 697 B cells, retest. AID 449746. shares compounds with 697 NFkB inh. 35% of 2,000 active. inhibition, % at 4 µM. 697 B-cell NF-kB luciferase, 16 h; in the data active = inhibition mostly above about 28%, no sharp cut-off; inactive = mostly below about 22%
Large screens that a line does not name were inactive (follow-up assays come after a bar, where shown). This is a sample that favours compounds with a hit; in the whole collection about 2.3% have one here.

Cc1cc(N2CCOCC2)n2ncc(-c3ccccc3)c2n1	none | 697 NFkB conf inactive
C/C(=N\Nc1cccc2cccnc12)c1ccccn1	none | Jurkat NFkB conf inactive | 697 NFkB conf inactive
O=C(Nc1ccccc1)c1cc2ccc3ccccc3c2s1	none | Jurkat NFkB conf inactive
O=C(Nc1nc2ccccc2[nH]1)c1ccc(OC(F)F)cc1	none | Jurkat NFkB conf inactive | 697 NFkB conf inactive
COc1ccc(-n2nc3c(N4CCC(C(=O)NCCc5ccco5)CC4)nnc(C)c3c2C)cc1	none
FC(F)(F)c1nnc2c(Sc3ccccc3)nc3ccc(Cl)cc3n12	TRPM1 prom inh 82, 697 NFkB inh 67, Jurkat NFkB inh 85 | Jurkat NFkB conf inactive | 697 NFkB conf inactive
Cc1ccc(Nc2nc(N)c3ccccc3n2)cc1Cl	none | Jurkat NFkB conf inactive | 697 NFkB conf inactive
Cc1ccc(/C=N/Nc2nc3ccccc3s2)o1	none | Jurkat NFkB conf inactive | 697 NFkB conf inactive
O=C(Nc1ccccc1)c1ccc2ccccc2n1	none | Jurkat NFkB conf inactive
Cc1ccc(OCC(=O)NCC(=O)Nc2ccc(F)c(F)c2F)c([N+](=O)[O-])n1	none
O=C(Nc1ccc2c(c1)CCC2)Nc1ccccc1F	none (no result: Gli-Sufu antag) | Jurkat NFkB conf inactive | 697 NFkB conf inactive
CC1=CN2C(=N)/C(=C/c3ccco3)C(=O)N=C2S1	none
COc1cc(NC(=O)COc2cc(O)c3c(c2)OC(C)(C)CC3=O)cc(OC)c1OC	TRPM1 prom inh 72, 697 NFkB inh 59, Shn3 inh set2 86, Jurkat NFkB inh 58, Gli-Sufu antag 70 | Jurkat NFkB conf 76 | 697 NFkB conf 48
CN=c1scc(C)n1/N=C/c1ccc2c(c1)OCO2	none | 697 NFkB conf inactive
O=C(CSc1ccc2nnc(-c3ccccc3)n2n1)N1CCCCC1	none
COc1cc(/C=N/NC(=O)c2cc(-c3cccc(OC(C)C)c3)nc3ccccc23)ccc1O	none | 697 NFkB conf inactive
O=C(Nc1ccccc1)c1ccc(-c2ccccc2)s1	none | Jurkat NFkB conf inactive
Cc1ccc(-c2cc(-c3ccc(F)cc3)n[nH]2)c(O)c1	none | Jurkat NFkB conf inactive | 697 NFkB conf inactive
O=C(Nc1ccc(SC(F)(F)F)cc1)c1ccccn1	none | Jurkat NFkB conf inactive | 697 NFkB conf inactive
CC(C)COc1ccc(-c2nnc(-c3ccco3)o2)cc1	none | 697 NFkB conf inactive
Cc1cccc(-c2nnc(SCC(=O)Nc3cccc(C(=O)N4CCOCC4)c3)n2C)c1	none
C/C(=N\NC(=O)c1ccc(F)cc1)c1ccccn1	Shn3 inh set2 89, Jurkat NFkB inh 100 | Jurkat NFkB conf inactive | 697 NFkB conf inactive
CNc1ncc(C(=O)c2ccc(-c3ccccc3)cc2)s1	none | 697 NFkB conf inactive
C=CCn1c(C)cc(C(=O)CN2C(=O)c3ccccc3S2(=O)=O)c1C	TRPM1 prom inh 94, 697 NFkB inh 66, LMP1 NFkB inh 87, Shn3 inh set2 91, Jurkat NFkB inh 89, Gli-Sufu antag 89 | Jurkat NFkB conf 49 | 697 NFkB conf 45
N/C(=N\OC(=O)c1ccccc1Cl)c1cccc([N+](=O)[O-])c1	none | Jurkat NFkB conf inactive
Cc1ccc(-c2csc(NC(=O)C3CCN(S(=O)(=O)c4cccs4)CC3)n2)cc1	697 NFkB inh 62, Jurkat NFkB inh 63 | Jurkat NFkB conf 73 | 697 NFkB conf 67
CN=c1scc(-c2ccccc2F)n1/N=C/c1ccc[nH]1	TRPM1 prom inh 90, 697 NFkB inh 36, LMP1 NFkB inh 82, Jurkat NFkB inh 70, Gli-Sufu antag 86 | Jurkat NFkB conf 75 | 697 NFkB conf 42
O=C(Nc1cccc(O)c1)c1cc(-c2cccs2)on1	none | Jurkat NFkB conf inactive
Cc1cccc(NC(=S)Nc2ccccn2)c1	none
CC1=C(CC(=O)O)c2cc(F)ccc2/C1=C/c1ccc(S(C)=O)cc1 (stereo not drawn)	none
CCc1ccc(NC(=S)N2CCCC2)cc1	none
COc1ccc(CNC(=O)C(C)OC(=O)c2cccs2)cc1 (stereo not drawn)	none
CN(C)c1ccc(/C=N/N=C/c2ccccc2O)cc1	none | Jurkat NFkB conf inactive | 697 NFkB conf inactive
COC(=O)c1ccc(/C=N/Nc2nc(C)c(C)s2)cc1	none (no result: Shn3 inh set2)
CCCNC(=O)c1ccc(-c2nc3ccccc3s2)s1	none | Jurkat NFkB conf inactive
O=C(/C=C/c1ccc(O)c(O)c1)c1ccccc1O	none | 697 NFkB conf inactive
CC(C)OC(=O)c1sc2nc(-c3ccccc3)ccc2c1N	none | Jurkat NFkB conf inactive | 697 NFkB conf inactive
COc1ccccc1NC(=O)CSc1nc(=O)n(Cc2ccncc2)c2c1CCCC2	none
Cc1ccc(C)c2nc3sc(C(=O)N4CCOCC4)c(N)c3cc12	none
O=C(Nc1ccccc1Cl)c1cccc(NC(=O)C2C3CC4OC(=O)C2C4C3)c1 (stereo not drawn)	none
COC(=O)[C@H](Cc1ccccc1)NC(=O)NCCc1ccc(F)cc1	none (no result: TRPM1 prom inh, LMP1 NFkB inh)
CCCCCCn1c2c(c(=N)c3c1CCC3)CCC2	TRPM1 prom inh inconclusive, 697 NFkB inh 104, LMP1 NFkB inh inconclusive, Jurkat NFkB inh 65, Gli-Sufu antag 89 | Jurkat NFkB conf 69 | 697 NFkB conf 34
Nc1ccccc1C#Cc1ccccc1	Jurkat NFkB inh 55 | Jurkat NFkB conf inactive | 697 NFkB conf inactive
Cc1csc(SCC(=O)c2cc(C)n(Cc3cccs3)c2C)n1	LMP1 NFkB inh inconclusive | 697 NFkB conf inactive
Oc1ccccc1-c1cc(-c2ccc(F)cc2)n[nH]1	none | Jurkat NFkB conf inactive | 697 NFkB conf inactive
COC(=O)c1ccccc1NC(=O)c1ccco1	none
COc1ccc(CNc2ncc(-c3ccc(F)cc3)n2C)c2ccccc12	697 NFkB inh 40, Jurkat NFkB inh 71, Gli-Sufu antag 56 | Jurkat NFkB conf 50 | 697 NFkB conf 48
Cn1nccc1NC(=O)Nc1ccc(Cl)cc1	none
Cc1nn(-c2nc3ccccc3s2)c(C)c1Oc1ccccc1O	none | Jurkat NFkB conf inactive | 697 NFkB conf inactive
Cc1cc(C)cc(N2C(N)=NC(N)=NC2c2cccc(Cl)c2)c1 (stereo not drawn)	none
COC(=O)c1cn[nH]c1NC(=S)Nc1ccc(Cl)c(Cl)c1	none | Jurkat NFkB conf inactive | 697 NFkB conf inactive
Cn1c(SCC(=O)Nc2ccc(N3CCOCC3)cc2)nnc1-c1ccco1	none
Cc1cc(C(=O)COC(=O)c2ccccc2O)c(C)n1CC1CCCO1 (stereo not drawn)	TRPM1 prom inh 84, 697 NFkB inh 52, LMP1 NFkB inh 87, Jurkat NFkB inh 74, Gli-Sufu antag 58 | Jurkat NFkB conf 86 | 697 NFkB conf 43
CCCCCCCCCn1c2c(c(=N)c3c1CCC3)CCC2	TRPM1 prom inh 78, 697 NFkB inh 94, Jurkat NFkB inh 91, Gli-Sufu antag 94 | Jurkat NFkB conf 74 | 697 NFkB conf inactive
